Calls of active or inactive are those of the source. Rule for the calls: active = hit-call score of the fitted dose curve at least 0.9, where 1 is the maximum; inactive = score below 0.9.
Key:
Conditions in all cases: primary human HUVEC with PBMC; actives raise or lower the signal
[1] = BSK_LPS_PGE2: BioMAP Diversity Plus: LPS Assay for Prostaglandin E2 (PGE2) Biomarker Activity (AID 2283082);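 for AC50: secreted prostaglandin E2 measured by ELISA in LPS-stimulated co-culture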
How it was run: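 HUVEC plus PBMC co-culture stimulated with LPS; secreted PGE2 quantified by ELISA 24 h after chemical dosing. Activity fitted bidirectionally against DMSO as negative control and baseline; parallel SRB total-protein staining served as cytotoxicity check.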

[2] = read-out: Macrophage colony-stimulating factor (MCSF), CSF1 (gene 1435); experiment: BSK_LPS_MCSF: BioMAP Diversity Plus: LPS Assay for Macrophage colony-stimulating factor (MCSF) Biomarker Activity (AID 2283083)
How it was run: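 HUVEC–PBMC co-culture, M-CSF measured by ELISA 24 h after chemical dosing. Fitted in both directions relative to DMSO as negative control; overt cytotoxicity assessed by SRB total-protein staining in parallel cultures.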

[3] = read-out: Tissue Factor, F3 (gene 2152); experiment: BSK_LPS_TissueFactor: BioMAP Diversity Plus: LPS Assay for Tissue Factor Biomarker Activity (AID 2283084)
How it was run: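 Human umbilical vein endothelial cells co-cultured with PBMC were dosed with compound. Cell-surface CD142 was measured by ELISA 24 h later. Activity was fitted bidirectionally against DMSO, with SRB total-protein staining in parallel cultures for cytotoxicity.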

[4] = read-out: Tumor necrosis factor (Homo sapiens) (UniProt P01375); experiment: BSK_LPS_TNFa: BioMAP Diversity Plus: LPS Assay for Tumour Necrosis Factor alpha (TNFa) Biomarker Activity (AID 2283085)
How it was run: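 Human umbilical vein endothelial cells co-cultured with PBMC were exposed to test chemical and TNFa measured by ELISA 24 h after dosing. Bidirectional curve fitting was done relative to DMSO as negative control and baseline.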

[5] = read-out: Vascular cell adhesion molecule 1 (VCAM1), VCAM1 (gene 7412); experiment: BSK_LPS_VCAM1: BioMAP Diversity Plus: LPS Assay for Vascular cell adhesion molecule 1 (VCAM1) Biomarker Activity (AID 2283086)
How it was run: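 Human umbilical vein endothelial cells co-cultured with peripheral blood mononuclear cells under LPS stimulation were exposed to test chemical for 24 h. VCAM-1 levels were then measured by ELISA, with bidirectional curve fitting relative to DMSO as negative control and baseline.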

CD38, CD38 (gene 952) = experiment: BSK_SAg_CD38: BioMAP Diversity Plus: SAg Assay for CD38 Biomarker Activity (AID 2283087)
How it was run: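 Fluorescence ELISA of cell-surface CD38 served as the read-out, with either increase or decrease fitted against DMSO controls. Cells were a human umbilical vein endothelium plus PBMC co-culture under SEB/TSST-1 stimulation, measured 24 h after dosing.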

CD40, CD40 (gene 958) = experiment: BSK_SAg_CD40: BioMAP Diversity Plus: SAg Assay for CD40 Biomarker Activity (AID 2283088)
How it was run: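 HUVEC plus PBMC co-culture, superantigen-activated, with CD40 read by ELISA 24 h after dosing. Curves fitted in both directions against DMSO. Overt cytotoxicity checked by parallel SRB total-protein staining.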

CD69, CD69 (gene 969) = experiment: BSK_SAg_CD69: BioMAP Diversity Plus: SAg Assay for CD69 Biomarker Activity (AID 2283089);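 for AC50: cell surface CD69 protein quantified by ELISA with fluorescence detection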
How it was run: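 Primary human vascular co-culture (umbilical vein endothelium with peripheral blood mononuclear cells) exposed to test chemical for 24 h. CD69 levels quantified by fluorescence ELISA; DMSO served as negative control for bidirectional fitting.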

[6] = read-out: Monocyte Chemoattractant Protein-1 (MCP1), CCL2 (gene 6347); experiment: BSK_SAg_MCP1: BioMAP Diversity Plus: SAg Assay for Monocyte Chemoattractant Protein-1 (MCP1) Biomarker Activity (AID 2283090)
How it was run: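 MCP-1 levels in the endothelial–PBMC SAg co-culture were quantified by ELISA at 24 h post-dosing; both increases and decreases versus DMSO scored. Cytotoxicity monitored by SRB total protein in parallel cultures.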

[7] = read-out: E-selectin (Homo sapiens) (UniProt P16581); experiment: BSK_SAg_Eselectin: BioMAP Diversity Plus: SAg Assay for Eselectin Biomarker Activity (AID 2283091)
How it was run: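 Human umbilical vein endothelial cells co-cultured with peripheral blood mononuclear cells, SAg system. E-selectin is measured by ELISA 24 h after dosing and fitted bidirectionally against DMSO. Cytotoxicity is checked by SRB staining of parallel cultures.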

Measured: AC50

Tumor necrosis factor (Homo sapiens), sequence (P01375 whole entry, looked up): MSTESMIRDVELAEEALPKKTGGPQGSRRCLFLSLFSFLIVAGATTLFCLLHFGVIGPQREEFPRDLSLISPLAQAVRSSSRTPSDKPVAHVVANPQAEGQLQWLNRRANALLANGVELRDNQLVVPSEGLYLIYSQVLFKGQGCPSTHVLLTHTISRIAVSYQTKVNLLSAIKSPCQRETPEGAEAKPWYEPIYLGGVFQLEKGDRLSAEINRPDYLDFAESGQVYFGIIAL
E-selectin (Homo sapiens), sequence (P16581 whole entry, looked up): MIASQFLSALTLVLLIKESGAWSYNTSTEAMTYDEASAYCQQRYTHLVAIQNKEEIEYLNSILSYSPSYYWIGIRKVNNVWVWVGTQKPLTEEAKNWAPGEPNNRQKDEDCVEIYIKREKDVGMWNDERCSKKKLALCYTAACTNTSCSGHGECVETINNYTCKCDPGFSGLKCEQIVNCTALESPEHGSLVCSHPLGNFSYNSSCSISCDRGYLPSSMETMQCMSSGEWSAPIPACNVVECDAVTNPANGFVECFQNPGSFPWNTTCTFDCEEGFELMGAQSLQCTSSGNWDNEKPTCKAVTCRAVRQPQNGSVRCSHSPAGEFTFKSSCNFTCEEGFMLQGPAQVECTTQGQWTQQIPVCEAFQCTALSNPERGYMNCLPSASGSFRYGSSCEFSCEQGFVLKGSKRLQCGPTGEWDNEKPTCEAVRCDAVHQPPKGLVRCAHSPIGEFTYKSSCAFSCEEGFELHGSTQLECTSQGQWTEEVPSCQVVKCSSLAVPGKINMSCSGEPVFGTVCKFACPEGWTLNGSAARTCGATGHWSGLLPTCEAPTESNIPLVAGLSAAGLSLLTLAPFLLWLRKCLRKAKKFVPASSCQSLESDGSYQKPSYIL

CC(C)OC(=O)Nc1cccc(Cl)c1
active: [1] 6.13 µM
inactive: all other assays above

Oc1ccc(Cl)cc1Cc1ccccc1
active: [2] 29.6 µM [middle of 7 runs] | [3] 33.6 µM [middle of 7 runs] | [4] 32 µM [middle of 7 runs] | [5] 32.5 µM [middle of 6 runs] | CD38, CD38 (gene 952) 33.6 µM [middle of 6 runs] | CD40, CD40 (gene 958) 29.4 µM [middle of 6 runs] | CD69, CD69 (gene 969) 32.7 µM [middle of 7 runs] | [6] 34.9 µM [middle of 7 runs] | [7] 32.5 µM [middle of 5 runs]

CCC(C)(C)C(=O)OC1=C(c2ccc(Cl)cc2Cl)C(=O)OC12CCCCC2
inactive: [1]
active: [2] 17.5 µM | [3] 14.1 µM | [4] 32.5 µM | [5] 24.4 µM | CD38, CD38 (gene 952) 10.3 µM | CD40, CD40 (gene 958) 10.6 µM | CD69, CD69 (gene 969) 14.9 µM | [6] 16.7 µM | [7] 11.5 µM

O=C(O)COc1ccc(Cl)cc1Cl
inactive: all assays above

OCCOc1ccccc1
inactive: all assays above

CNC(=O)CSP(=S)(OC)OC
inactive: all assays above

CCc1ccc(C(=O)NN(C(=O)c2cc(C)cc(C)c2)C(C)(C)C)cc1
active: [1] 20 µM | [4] 14.2 µM | CD38, CD38 (gene 952) 30.6 µM | CD69, CD69 (gene 969) 13.5 µM | [7] 9.03 µM
inactive: [2] | [3] | [5] | CD40, CD40 (gene 958) | [6]

O=S1OCC2C(CO1)C1(Cl)C(Cl)=C(Cl)C2(Cl)C1(Cl)Cl (centres undefined)
active: [2] 30.2 µM | [3] 31.2 µM | [4] 32.2 µM | [5] 18.3 µM | CD38, CD38 (gene 952) 28.3 µM | CD40, CD40 (gene 958) 16.3 µM | CD69, CD69 (gene 969) 26.9 µM | [6] 35.5 µM | [7] 36.7 µM
inactive: [1]

CCOC1Oc2ccc(OS(C)(=O)=O)cc2C1(C)C (centres undefined)
active: CD69, CD69 (gene 969) 18.4 µM | [7] 23.5 µM
inactive: all other assays above

CCC(C)(NC(=O)c1cc(Cl)c(C)c(Cl)c1)C(=O)CCl (centres undefined)
active: [2] 13 µM | [3] 5.21 µM | [4] 12.3 µM | [5] 8.9 µM | CD38, CD38 (gene 952) 6.39 µM | CD40, CD40 (gene 958) 7.22 µM | CD69, CD69 (gene 969) 14.3 µM | [6] 10.3 µM | [7] 7.45 µM
inactive: [1]

CNC(=O)Oc1ccccc1OC(C)C
inactive: all assays above

CNC(=O)Oc1cccc(N=CN(C)C)c1
active: [3] 26.5 µM | [5] 17.4 µM | CD38, CD38 (gene 952) 33 µM | CD40, CD40 (gene 958) 34.6 µM | [7] 18.7 µM
inactive: [1] | [2] | [4] | CD69, CD69 (gene 969) | [6]

O=[N+]([O-])c1c(Cl)c(Cl)c(Cl)c(Cl)c1Cl
active: [2] 22.4 µM | [4] 25.9 µM | [5] 25.5 µM | [7] 20 µM
inactive: all other assays above

COC(=O)c1ccccc1S(=O)(=O)NC(=O)Nc1nc(C)nc(OC)n1
inactive: all assays above
